Compound activity deposited in PubChem by National Center for Advancing Translational Sciences (NCATS).
IL1B secr inh – blocks inflammasome-driven IL-1 beta release. THP-1 LPS/ATP IL-1B secretion, AlphaLISA, 16 h; stronger effect = lower value. activity change, % at 57.5 µM. 360,000 tested, 4.7% active. AID 743279; in the data active = activity change below about -50%; inconclusive = mostly about -30% to -49%
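THP-1 cells pretreated 1 hr with compounds (up to 57.5 uM final), then stimulated with LPS (250 ng/mL final) plus ATP (1.25 mM final); secreted IL-1B measured by AlphaLISA after 16 hr, decreased signal indicating inhibition.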
TDP1 cell CPT – growth inhibition of DT40 Tdp1-/-;hTDP1 cells with camptothecin (screen for TDP1 inhibitors); Potency, µM (titrated, usually from 46.2 µM), most hits filed as inhibitors; 420,000 tested, 12% active; AID 686979; chicken DT40 Tdp1-/-;hTDP1 cells + 20 nM CPT, ATP luminescence, 48 h; note: nearly all actives have a fitted effect of over 55% in size
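Chicken DT40 Tdp1-/- cells stably complemented with human TDP1 were seeded at 400 cells/well in medium containing 20 nM camptothecin, exposed to pin-transferred compounds, and grown at 37 °C for at least 48 hr. Viability was read as ATP luminescence.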
TDP1 cell noCPT – qHTS for Inhibitors of human tyrosyl-DNA phosphodiesterase 1 (TDP1): qHTS in cells in absence of CPT; DT40 Tdp1-/- hTDP1 cells, no CPT, ATP luminescence, 48 h; Potency, µM (doses to about 46.2 µM), actives largely listed as inhibitors; 420,000 tested, 15% active; note: nearly all actives have a fitted effect of over 55% in size
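Cells were dispensed at 400 per well, compounds added by pin tool, plates incubated ≥48 hr at 37 °C, then CellTiter-Glo added for 30 min at room temperature before luminescence reading. Line: DT40 Tdp1-/- complemented with hTDP1; camptothecin omitted.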
HT1080 IDH1KD tx – toxicity to HT-1080 IDH1 knockdown cells (counter line) | HT-1080 IDH1 knockdown viability, ATP luminescence, 48 h | Potency, µM (doses to about 46.1 µM), usual class: cytotoxic | 360,000 tested, 2% active
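Using the IDH1-knockdown HT-1080 line run in the same batch and compound series as the NT line, viability after 48 h at 37 °C was determined by CellTiter-Glo luminescence and expressed as % activity.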
ALOX12 inh – blocks human arachidonate 12S-lipoxygenase. P18054. purified 12hLO, xylenol orange hydroperoxide absorbance. Potency, µM (series often up to 108 µM), usual class: inhibitors. 580,000 tested, 1.1% active
Target sequence (P18054 whole entry, looked up): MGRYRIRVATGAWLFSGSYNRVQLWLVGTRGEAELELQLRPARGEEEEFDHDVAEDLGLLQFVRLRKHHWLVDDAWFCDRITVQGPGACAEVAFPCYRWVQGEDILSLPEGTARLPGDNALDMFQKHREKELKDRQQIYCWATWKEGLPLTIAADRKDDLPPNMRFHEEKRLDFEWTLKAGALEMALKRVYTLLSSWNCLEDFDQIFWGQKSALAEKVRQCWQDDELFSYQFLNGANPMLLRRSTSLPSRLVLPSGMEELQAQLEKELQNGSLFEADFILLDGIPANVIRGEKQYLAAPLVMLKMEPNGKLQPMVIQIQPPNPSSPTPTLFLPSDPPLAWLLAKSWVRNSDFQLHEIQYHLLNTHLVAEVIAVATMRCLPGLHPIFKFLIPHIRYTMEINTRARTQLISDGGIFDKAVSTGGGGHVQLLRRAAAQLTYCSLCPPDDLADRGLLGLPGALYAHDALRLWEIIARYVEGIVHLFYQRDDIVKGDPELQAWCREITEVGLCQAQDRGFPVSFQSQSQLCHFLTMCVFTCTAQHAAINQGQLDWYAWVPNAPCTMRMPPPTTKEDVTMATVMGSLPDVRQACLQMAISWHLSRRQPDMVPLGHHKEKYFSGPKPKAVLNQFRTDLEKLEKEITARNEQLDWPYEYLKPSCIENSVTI
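Hydroperoxide product was detected by ferrous iron/xylenol orange as the 573 to 405 nm absorbance ratio. Arachidonic acid at 40 uM (final) was turned over for 30 min at room temperature by 150 nM human 12hLO, pH 7.0 Hepes buffer, after 15 min compound preincubation.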
HT1080-NT tox – kills 2HG-producing HT-1080-NT fibrosarcoma cells | HT-1080-NT fibrosarcoma viability, CellTiter-Glo ATP luminescence, 48 h | Potency, µM (highest dose often 46.1 µM), usual class: cytotoxic | 360,000 tested, 1.6% active | AID 686970;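 note: NT is the 2HG producing partner of a matched IDH1 knockdown line; nearly all actives have a fitted effect of over 55% in size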
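Read-out is CellTiter-Glo luminescence after 10 minutes at room temperature, following 48 hours' compound treatment of HT-1080-NT cells (750 cells/well, RPMI, 5% FBS, 37 degrees C).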
A number is an active result; . = inactive; ? = inconclusive; / = no result given; [ ] = another dose, or the depositor's remark. The sample as a whole holds a higher share of hits than the screen did. Unless noted, calls come from the whole dose curve; as a rule, active = well fitted curve in the direction sought with a large enough effect; inconclusive = small, poorly fitted or top-dose-only effect, or another doubt; inactive = no such curve, though single readings can be large; an effect the other way counts as inactive or inconclusive.

SMILES	IL1B secr inh	TDP1 cell CPT	TDP1 cell noCPT	HT1080 IDH1KD tx	ALOX12 inh	HT1080-NT tox
CN(C)C[C@@H]1CN(c2ccccn2)C[C@H]1NC(=O)CCn1cccn1	/	/	/	/	.	/
COc1cccc(CNC(=O)[C@@H]2C[C@@H](O)CN2C2CCN(C(=O)Cc3c[nH]c4ccccc34)CC2)c1	/	/	/	/	.	/
CCCN(Cc1cc2cc(C)ccc2[nH]c1=O)C(=O)c1cccnc1	/	/	/	/	.	/
O=C(c1cc2ccccc2[nH]1)N1CCC(Cc2nncn2CC2CC2)C1 (stereo not drawn)	/	/	/	/	.	/
CC(C)NCCCCOc1cccc(Br)c1	.	?	23.1µM	.	?	.
Fc1cc(F)cc(-c2noc3ncnc(NCc4ccccc4)c23)c1	/	/	/	/	.	/
O=C(Nc1ccc(F)cc1)N1CCC(Oc2ncccc2C(=O)N2CCOCC2)C1 (stereo not drawn)	/	/	/	/	.	/
CN(C)CCCN1c2ccccc2Sc2ccc(C(F)(F)F)cc21	-62.2	?	23.7µM	/	?	/
CCN(CC)Cc1ccc2cc(COC(=O)Nc3ccc(C(=O)NO)cc3)ccc2c1	/	/	/	/	15.3µM	/
CCN(CC)c1ccc(/C=N/NC(=O)c2ccc3nc[nH]c3c2)c(O)c1	.	18µM	?	2.1µM	/	?
Cc1cccc(C)c1NC(=O)C(c1ccccc1F)n1c(=O)c(-c2cc3ccccc3[nH]2)nc2ccccc21 (stereo not drawn)	.	?	?	?	?	?
COc1ccc2[nH]cc(CCNc3cc(-c4ccccc4Cl)ncn3)c2c1	/	?	3.66µM	/	15.8µM	/
COc1ccc(Cc2c(C(C)(C)C)nc3ccc(C)cn23)c(C)c1	.	15µM	13µM	?	?	?
Cc1ccc(-c2nc(CS(=O)CC(=O)N3CCN(c4ccc(F)cc4)CC3)c(C)o2)cc1 (stereo not drawn)	.	?	14.6µM	.	.	.
Oc1ccccc1CN[C@H]1[C@H](O)[C@@H](N2CCN(c3ccccc3)CC2)[C@@H]2OC[C@H]1O2	/	/	/	/	.	/
CC(C)(C)NC(=O)C(c1ccc(-c2ccccc2)cc1)N(C[C@H]1CC[C@@H]([C@@H]2CC[C@H](CO)O2)O1)C(=O)c1ccccc1F (stereo partly drawn)	-63.3	29.1µM	16.4µM	.	/	.
COc1cccc(CC(=O)Nc2ccc3c(c2)CN(Cc2ccccc2)C(=O)C(C)O3)c1 (stereo not drawn)	/	/	/	/	.	/
O=C1C=CC2(C=C1)O[C@H](Cc1ccccc1)[C@@H](Cc1ccccc1)O2	-99.5	1.03µM	0.651µM	1.16µM	.	3.66µM
CCN1CCN(Cc2cc(=O)oc3ccc(O)cc23)CC1	/	/	/	/	.	/
C/C(=N\NC(=O)c1cccc(C)c1)c1ccc(C)s1	/	/	/	/	.	/
Cc1ccc(-c2[nH]nc3c2C(c2ccsc2)C(C#N)=C(N)O3)cc1 (stereo not drawn)	.	.	.	.	?	.
CCOC(=O)c1c(CSC(=N)N)n(-c2ccccc2)c2cc(Br)c(OC(C)=O)cc12	/	?	18.4µM	?	?	?
O=C(CSc1nnnn1-c1ccccc1)NC(=O)Cc1ccccc1	.	.	.	.	.	.[9.24 µM]
CCCCc1nn(-c2cc(Cl)ccc2OC)c2c1C(=O)CC(C)(C)C2	.	11.6µM	20.6µM	.	.	.
COc1ccc(C(C(=O)NC(C)(C)C)n2c(-c3ccc(=O)[nH]c3)nc3ccccc32)cc1 (stereo not drawn)	.	9.2µM	8.2µM	8.2µM	.	13µM
SMILES	IL1B secr inh	TDP1 cell CPT	TDP1 cell noCPT	HT1080 IDH1KD tx	ALOX12 inh	HT1080-NT tox
COc1ccc(S(=O)(=O)N2CCN(C3CCN(Cc4ccccc4)CC3)CC2)cc1	.	.	?	.	.	.
O=C1c2ccccc2NC(c2ccc(-c3ccc(C(F)(F)F)cc3)o2)N1O (stereo not drawn)	/	/	/	/	28µM	/
CCOC(=O)N1CCN(C(=O)CN(Cc2ccccc2)S(C)(=O)=O)CC1	.	?	.	.	.	.
COC1(NS(=O)(=O)c2ccc(Br)cc2)C(C)=CC(=O)C=C1C	.	13µM	?	.	.	.
COc1ccccc1Nc1c2c(nc3ccc(NC(=O)c4ccccc4F)cc13)CCCC2	/	5.2µM	16µM	/	.	/
Cc1cc(C)cc(N(CCC#N)C(=O)COC(=O)c2ccc(OCc3c(C)noc3C)cc2)c1	.	.	.	.	.	.
Cc1ccc(C(=O)NNC(=S)NC(=O)c2ccco2)cc1	.	7.3µM	12µM	?	.	?
N#C/C(=N\Nc1ccc([N+](=O)[O-])cc1)C(N)=S	-66	?	23µM	13µM	25µM	?
S=C(Nc1ccc(Cl)cc1)N(CCCN1CCOCC1)Cc1ccco1	.	.	.	.	.	.
Cc1ccsc1/C=N/NC(=O)c1nnn(-c2nonc2N)c1-c1ccccc1	-92	.	.	.	.	.
COCC(C)NS(=O)(=O)c1c(C)c(C)cc(C)c1C (stereo not drawn)	/	/	/	/	.	/
O=C(NCC1CCN(C(=O)c2ccc([N+](=O)[O-])cc2)CC1)C(=O)Nc1ccccc1	.	?	20.6µM	.	.	.
CC(C)NC(=O)c1ccc2c3n(nc2c1)-c1ccccc1CO3	.	?	21µM	?	.	?
CCc1cccc2c(-c3csc(=NC)n3C)c[nH]c12	-73	?	?	.	?	.
O=C(CCN1CCC(c2ccccc2)C1)c1ccccc1 (stereo not drawn)	.	3.66µM	3.66µM	?	?	.
O=c1[nH]c2cc3c(cc2cc1CN(Cc1cccnc1)C(=S)NCc1ccco1)OCCO3	.	15µM	?	.	.	.
O=C1Cc2cc(C(=O)CSc3nnc(-c4cccc(F)c4)o3)c(Cl)cc2N1	/	/	/	/	.	/
COCCNc1nc(Oc2cccc(NC(C)=O)c2)c2sc(-c3ccccc3)cc2n1	.	?	?	.	.	.
COc1ccccc1C(=O)Nc1c(C(=O)Nc2ccccc2F)oc2ccccc12	/	21µM	26µM	/	.	/
Cc1cc(Nc2cccc(Cl)c2)nc2ccc(NC(=O)c3cccnc3)cc12	/	13µM	8.2µM	/	.	/
C#Cc1ccc2c(c1)COc1c3ccccc3nn1-2	.	10.3µM	?	.	.	.
CCc1ccccc1N1CNc2c(sc3nc(C)cc(COC)c23)C1=O	/	/	/	/	.	/
CN(C)S(=O)(=O)N1CCC(Oc2ccc(C(=O)N3C[C@@H]4CCC[C@H]3C4)cc2)CC1	.	16.4µM	?	.	.	.
